A short description of the experiment: MDA-MB-231 cell growth inhibition, dose response, cytotoxicity control for RAD54 inhibitor project, CellTiter-Glo luminescence, cherry-pick (AID 651692).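 Further: more negative values mean stronger loss of viable cell signal.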

Each structure is given as a SMILES string. Results with a measured potency or affinity are listed apart. Activity calls are given as the source filed them.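 How the source made its calls: active means fitted half-maximal concentration for loss of cell signal no higher than twice the top valid tested concentration; inconclusive means flat curve at 30 to 70% inhibition, or poor fit; inactive means flat within 30%, signal rise, or potency above limit.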

Our source for the outcome values is PubChem BioAssay AID651692 (Broad Institute, 2012).

In the case of `N=c1n(CCN2CCCCC2)c2ccccc2n1CC(=O)c1cccc([N+](=O)[O-])c1`, the outcome was inactive.
As for `COc1ccc2nc3cc(Cl)ccc3c(Nc3cc(CN4CCCC4)c(O)c(CN4CCCC4)c3)c2n1`, the outcome was inactive.
Then `COc1ccccc1Nc1c2ccccc2nc2ccccc12`, with “inactive”.
Take `CCOc1cc2[nH]c(=S)n(Cc3ccc(C(=O)NCCCN(CC)CC)cc3)c(=O)c2cc1OCC`: the compound was classed as inactive.
For `CCn1cc(C(=O)NCCN(C)C)c(=O)c2cc(F)c(N3CCN(C)CC3)cc21`, the outcome was inactive.
For the compound `Cc1nc2nc(C)c(C)nc2nc1C`, the result was inactive.
Then `CN1CCC[C@H]1CCNc1ccc2c(=O)c3ccccc3n(C)c2c1`, with “inactive”.
With `c1ccc2c(c1)oc1c(Nc3ccc(CN4CCOCC4)cc3)ncnc12` the entry was “inactive”.
With `CN1CCN(c2nc(-c3ccccn3)nc3ccccc23)CC1` the entry was “inactive”; with `COc1ccc(CCNC(=O)c2cc3c(=O)n4ccccc4nc3n(CCCN3CCOCC3)c2=N)cc1OC`, “inactive”.
`COc1ccc(OC)c(Nc2nc(NCCO)c3ccccc3n2)c1`: the call was inactive.
Regarding `COc1ccc2cc3cc(C(=O)NCCCN4CCC(C)CC4)oc3nc2c1`, the call was inactive.
With `COc1ccccc1Nc1nc(NCC2CCCO2)c2ccccc2n1` (stereo not given) the entry was “inactive”.
For the compound `CCOC(=O)C1C(=O)NC(N2CCN(c3ccccc3)CC2)=NC1c1ccco1` (stereo not given), the compound was classed as inactive.
With `CCN(CC)CCNC(=O)c1cc2c(=O)n(C)c3ccccc3c2s1` the entry was “inactive”; with `Cc1cccn2c(=O)c3cc(C#N)c(=O)n(CCCN4CCOCC4)c3nc12`, “inactive”; with `COc1ccc2oc3cc(NCCN(C)C)ccc3c(=O)c2c1`, “inactive”.
With `COc1cc2nc(Nc3ccc(F)cc3)nc(N)c2cc1OC` the entry was “inactive”; with `CCN1CCN(c2cc(C)c3cc(NC(=S)N4CCCC(C)C4)ccc3n2)CC1` (stereo not given), “inactive”; with `Cc1ccnc(Nc2nc(-c3sc(C)nc3C)cs2)c1`, “inactive”.
Then `Cc1cccn2c(=O)c3cc(C(=O)NCCc4ccccc4)c(=N)n(CCCn4ccnc4)c3nc12`, with “inactive”; and `CN1CCN(c2nc(-c3cccnc3)nc3ccccc23)CC1`, with “inactive”.
Take `COc1cc2[nH]c3c(=O)n(CCN4CCCCC4)cnc3c2cc1OC`: the compound was called inactive.
With `COc1ccccc1NC(=O)CNC(=O)c1ccccc1` the entry was “inactive”.
Then `CCN1CCN(c2cc(C)c3cc(NC(=S)N4CCCCC4)ccc3n2)CC1`, with “inactive”.
Take `CN(C)CCNC(=O)c1cccc(-c2cnc3c(NC=O)cc(-c4cccs4)cn23)c1`: the compound was called inactive.
For `CCN(CC)CCn1c2ccc(F)cc2c2nc(C)sc21`, the compound was called inactive.
Then `Cc1cc(-c2cc(NC=O)c3ncc(-c4cccc(C(=O)NCCN(C)C)c4)n3c2)cc(C)c1O`, with “inactive”; and `Cc1cccn2c(=O)c3cc(C(=O)NCC4CCCO4)c(=N)n(C4CCCCC4)c3nc12` (stereo not given), with “inactive”; and `COc1cc(NC(=O)c2cccnc2Sc2ccc(C)c(C)c2)cc(OC)c1OC`, with “inactive”.
Then `CC(CCCN1CCCC1)Nc1ccnc2cc(Cl)ccc12` (stereo not given), with “inactive”; and `COc1cc2nc(NCCCN3CCN(C)CC3)n3nc(-c4ccccc4)nc3c2cc1OC`, with “inactive”.
As for `O=c1c2ccccc2sc2ccc(NCCCN3CCOCC3)cc12`, the result was inactive.
With `Cc1cccc2cc3c(N)c(C#N)sc3nc12` the entry was “inactive”; with `COc1cc2c(C#N)c(N3CCN(C)CC3)nc(N)c2c(N)n1`, “inactive”; with `Cc1cc(C)c2c(c1)c1nnc(SCCN3CCCCC3)nc1n2C`, “inactive”.
Then `CCOC(=O)c1cnc2c(ccc3ccccc32)c1NCCN(C)C`, with “inactive”; and `Cc1ccc2c(c1)c1nc3ccccc3nc1n2CCN1CCOCC1`, with “inactive”.
`Oc1cccc(Nc2c3ccccc3nc3ccccc23)c1`: the call was inactive.
Then `CN(C)CCCNc1c2ccccc2nc2ccccc12`, with “inactive”; and `CCOC(=O)c1[nH]c2cc3c(cc2c1CCCN1C(=O)c2ccccc2C1=O)OCCO3`, with “inactive”.
On to `CN(C)CCNC(=O)c1cccc(-c2cnc3c(NC=O)cc(-c4cccc(F)c4)cn23)c1`, for which the outcome was inactive.
Then `COc1ccc(C(=O)Nc2ccc3nc(N4CCN(C)CC4)cc(C)c3c2)c(OC)c1`, with “inactive”; and `Cc1nc2ccccc2c2oc(C(=O)NCCN3CCCCC3C)cc12` (stereo not given), with “inactive”; and `CCN(CC)S(=O)(=O)c1ccc(Cl)c(C(=O)Nc2nnc(C)s2)c1`, with “inactive”.
With `CCN(CC)CCNC(=O)c1cc2c(=O)n(C)c3ccccc3c2n1C`, the compound was classed as inactive.
For `COc1ccccc1Nc1nc(NCCCN(C)C)nc(N)c1[N+](=O)[O-]`, the compound was classed as inactive.
Then `c1cncc(Nc2c3ccccc3nc3ccccc23)c1`, with “inactive”; and `c1c[nH]c(CN2CCN(Cc3ncc[nH]3)CC2)n1`, with “inactive”.
Then `Cc1ccsc1-c1cc2nc(NCCCN(C)C)n(C)c(=O)c2s1`, with “inactive”.
